Assay [1] in a line: BSK_3C_SRB: Viability Assessment in the BioMAP Diversity Plus: 3C Assay (AID 2283023).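 Further: cells read 24 h after compound dosing; fitted both ways against DMSO so a hit may be signal rise or drop.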 Conditions: primary human endothelial cells (HUVEC). Summed up: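 Overt cytotoxicity is gauged in parallel confluent HUVEC cultures by SRB total-protein staining at the time of biomarker measurement, 24 h after dosing. Gain or loss of signal is fitted versus DMSO.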
Read-out in assay [2]: Matrix Metallopeptidase 1 (MMP1), MMP1 (gene 4312)
Briefly: BSK_BE3C_MMP1: BioMAP Diversity Plus: BE3C Assay for Matrix Metallopeptidase 1 (MMP1) Biomarker Activity (AID 2283024). The settings on record: primary human bronchial epithelial cells; actives raise or lower the signal. An outline of the steps:
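In this multiplexed primary-cell system, human bronchial epithelium received chemicals for 24 h before an ELISA for MMP1. Values reflect bidirectional fits normalised to the DMSO baseline.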

Assay [3] is described as follows: BSK_3C_Vis: BioMAP Diversity Plus: 3C Assay for Morphology Visualization (AID 2283025).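 Further: fitted both ways so gain or loss versus DMSO counts.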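 On AC50: light microscopy image of cell morphology used as background control.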 The settings on record: primary human endothelial cells (HUVEC). An outline of the steps:
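Light-microscopy morphology readout, 24 h exposure, human primary umbilical vein endothelium; analysed relative to DMSO with bidirectional fitting.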

Read-out in assay [4]: Pselectin, SELP (gene 6403)
Briefly: BSK_4H_Pselectin: BioMAP Diversity Plus: 4H Assay for Pselectin Biomarker Activity (AID 2283026). Conditions: primary human endothelial cells (HUVEC); actives raise or lower the signal. An outline of the steps:
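Bidirectional fits against DMSO gave the endpoint. Cells: primary human umbilical vein endothelium, chemical-treated for 24 h before ELISA detection of P-selectin.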

A short description of assay [5]: BSK_4H_SRB: Viability Assessment in the BioMAP Diversity Plus: 4H Assay (AID 2283027).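 Further: cells exposed to compound for 24 h before staining.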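 On AC50: curves fitted both ways versus DMSO so AC50 may be loss or gain.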 The settings on record: primary human endothelial cells (HUVEC). An outline of the steps:
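HUVEC, 24 h post-dose; 10% TCA fix, 0.1% SRB stain, A560 nm. Total protein = overt cytotoxicity, parallel to biomarker read. Bidirectional fit vs DMSO baseline.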

The nature of assay [6]: BSK_BE3C_SRB: Viability Assessment in the BioMAP Diversity Plus: BE3C Assay (AID 2283028).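 Further: measured 24 h after chemical dosing.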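 On AC50: fitted both ways so AC50 may mark signal gain or loss versus DMSO.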 Conditions: primary human bronchial epithelial cells. Summed up:
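SRB total-protein staining (0.1%, after TCA fixation) of chemically dosed human bronchial epithelial primary cells at 24 h; DMSO serves as the negative control for bidirectional curve fitting.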

Read-out in assay [7]: Thrombomodulin, THBD (gene 7056)
Nature of the assay: BSK_3C_Thrombomodulin: BioMAP Diversity Plus: 3C Assay for Thrombomodulin Biomarker Activity (AID 2283029). The settings on record: primary human endothelial cells (HUVEC); actives raise or lower the signal. Summed up:
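In a multiplexed primary-cell system, human umbilical vein endothelium received chemical and was assayed 24 h later for thrombomodulin by ELISA. Parallel cultures were SRB-stained (0.1% SRB after 10% TCA fixation, read at 560 nm) to flag cytotoxicity.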

Read-out in assay [8]: Urokinase-type plasminogen activator receptor (uPAR), PLAUR (gene 5329)
Briefly: BSK_4H_uPAR: BioMAP Diversity Plus: 4H Assay for Urokinase-type plasminogen activator receptor (uPAR) Biomarker Activity (AID 2283030). The settings on record: primary human endothelial cells (HUVEC); actives raise or lower the signal. An outline of the steps:
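Endpoint derived via bidirectional curve fitting against DMSO baseline; readout was ELISA detection of uPAR on umbilical vein endothelial cells at 24 h post-treatment, with SRB-stained parallel cultures assessing cytotoxicity.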

Read-out in assay [9]: Vascular endothelial growth factor receptor 2 (Homo sapiens) (UniProt P35968)
Briefly: BSK_4H_VEGFRII: BioMAP Diversity Plus: 4H Assay for Vascular endothelial growth factor receptor 2 (VEGFR2) Biomarker Activity (AID 2283031).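 On AC50: cell-surface VEGFR2 protein level quantified by ELISA.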 Conditions: primary human endothelial cells (HUVEC); actives raise or lower the signal. Summed up:
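In this multiplexed HUVEC system, biomarker ELISA was performed after 24 h chemical exposure. Parallel SRB staining (TCA fixation, 560 nm) tracked cytotoxicity; DMSO served as baseline.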

Read-out in assay [10]: Human Leukocyte Antigen - DR isotype (HLADR), HLA-DRA (gene 3122)
Nature of the assay: BSK_BE3C_HLADR: BioMAP Diversity Plus: BE3C Assay for Human Leukocyte Antigen - DR isotype (HLADR) Biomarker Activity (AID 2283032). Conditions: primary human bronchial epithelial cells; actives raise or lower the signal. Summed up: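 BioMAP BE3C format: human bronchial epithelium, 24 h compound treatment, ELISA detection of HLA-DR, with bidirectional analysis relative to DMSO.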

Active and inactive are the calls of the source. How the source made its calls: active means hit-call score of the fitted dose curve at least 0.9, where 1 is the maximum; inactive means score below 0.9.

Turning to `CC(C)=CCCC(C)CCO` (stereo not drawn), the result in assay [1], in assay [2], in assay [3], in [4], in assay [5] and in assay [6] was inactive. The result in assay [7], in assay [8], in assay [9] and in assay [10] was inactive.
For the compound `Cc1ccc(O)cc1`, the outcome in assay [1], in [2], in assay [3], in assay [4], in assay [5] and in assay [6] was inactive. The outcome in assay [7], in assay [8], in assay [9] and in assay [10] was inactive.
On to `Nc1cccc(N)c1`, for which the result in [1], in assay [2], in [3], in [4], in assay [5] and in assay [6] was inactive. The result in assay [7], in assay [8], in assay [9] and in assay [10] was inactive.
Take `O=c1n(CC2CO2)c(=O)n(CC2CO2)c(=O)n1CC1CO1` (stereo not drawn): the AC50 – broadly, the concentration giving half of the maximal activity seen – is 17.5 µM (active) in [1]; 39 µM (active) in assay [3]; 11.8 µM (active) in assay [4]; 15.1 µM (active) in [5]; 34.7 µM (active) in [10]. Besides, the result in [2], in assay [6], in assay [7], in assay [8] and in assay [9] was inactive.
Consider `Cn1c(=O)c2c(ncn2C)n(C)c1=O`, for which the outcome in [1], in assay [2], in assay [3], in [4], in assay [5] and in assay [6] was inactive. For the same compound, the outcome in [7], in assay [8], in [9] and in assay [10] was inactive.
`CC(C)=CCCC(C)=CC=O`: the result in assay [1], in [2], in [3], in [4], in assay [5] and in [6] was inactive. Also, the outcome in assay [7], in [8], in [9] and in assay [10] was inactive.
`C=CC(=C)CCC=C(C)C`: the result in assay [1], in assay [2], in assay [3], in assay [4], in [5] and in [6] was inactive. Moreover, the result in assay [7], in [8], in assay [9] and in assay [10] was inactive.
With `CC1=CC(=O)CC(C)(C)C1`, the outcome in assay [1], in assay [2], in [3], in assay [4], in assay [5] and in [6] was inactive. The outcome in assay [7], in assay [8], in assay [9] and in [10] was inactive.
Take `CC(O)CN(CCN(CC(C)O)CC(C)O)CC(C)O` (stereo not drawn): the result in assay [1], in assay [2], in assay [3], in assay [4], in assay [5] and in assay [6] was inactive. The result in assay [7], in [8], in [9] and in assay [10] was inactive.
Turning to `CCOC(=O)c1ccc(C2CCC(NC[C@H](O)COc3ccc(O)c(NS(C)(=O)=O)c3)CC2)cc1` (stereo partly drawn), the AC50 in assay [1] was 25.1 µM (active); in assay [3], 37.1 µM (active); in assay [4], 27 µM (active); in assay [5], 27.5 µM (active). Also, the outcome in [2], in assay [6], in assay [7], in [8] and in assay [10] was inactive.
Consider `COCCOc1cc2cc(C(=O)NC3CCN(C(C)C)CC3)n(CC(=O)Nc3ccc(Cl)cn3)c2cn1`, for which the outcome in [1], in assay [2], in [3], in assay [4], in assay [5] and in assay [6] was inactive. The outcome in assay [7], in [8] and in assay [10] was inactive.
In the case of `CN(C)c1ccc(N=NS(=O)(=O)O)cc1`, the result in assay [1], in assay [2], in [3], in assay [4], in assay [5] and in [6] was inactive. Moreover, the result in [7], in assay [9] and in [10] was inactive.
In the case of `CC(C)(O)c1coc(S(=O)(=O)NC(=O)Nc2c3c(cc4c2CCC4)CCC3)c1`, the outcome in assay [1], in assay [2], in [3], in [4], in assay [5] and in assay [6] was inactive. Besides, the outcome in assay [7], in assay [9] and in assay [10] was inactive.
In the case of `Nc1nc2ncc(CNc3ccc(C(=O)N[C@@H](CCC(=O)O)C(=O)O)cc3)nc2c(=O)[nH]1`, the outcome in [1], in assay [2], in assay [3], in assay [4], in [5] and in assay [6] was inactive. The result in assay [7], in assay [9] and in assay [10] was inactive.
As to `CCCC(=O)OCC`, the result in assay [1], in assay [2], in [3], in assay [4], in assay [5] and in assay [6] was inactive. The outcome in assay [7], in assay [8] and in [10] was inactive.
Take `CCCCC(CC)COC(=O)CCCCCCCCC(=O)OCC(CC)CCCC` (stereo not drawn): the outcome in assay [1], in assay [2], in [3], in assay [4], in [5] and in [6] was inactive. The outcome in assay [7], in assay [8] and in [10] was inactive.
As to `CCOc1cccc(-n2cc(C(=O)N3CCN(c4cc(C(=O)O)c5ccccc5c4)CC3)nc2-c2ccc(C)cc2)c1`, the AC50 is 16.8 µM (active) in assay [1]; 33.4 µM (active) in [2]; 38 µM (active) in assay [3]; 26.2 µM (active) in assay [4]; 13.7 µM (active) in [5]; 31.3 µM (active) in assay [6]. In addition, the concentration at half-maximal activity (AC50) is 18.2 µM (active) in assay [9] and 24.5 µM (active) in assay [10]. In [7], the result was inactive.
As for `CC(=O)c1ccc2c(c1)[C@H](NC(=O)c1ccc(F)cc1)[C@@H](O)C(C)(C)O2`, the result in assay [1], in assay [2], in assay [3], in [4], in assay [5] and in [6] was inactive. Also, the outcome in assay [7], in [9] and in assay [10] was inactive.
As to `CCOC(=O)COc1ccc2c(c1)CC(NCC(O)c1cccc(Cl)c1)CC2` (stereo not drawn), the concentration at half-maximal activity (AC50) in [1] was 26.7 µM (active); in [3], 34.2 µM (active); in assay [4], 29.8 µM (active); in assay [5], 28.1 µM (active); in assay [8], 28.7 µM (active); in assay [10], 30.3 µM (active). Also, the result in assay [2], in assay [6] and in assay [7] was inactive.
Consider `O=P(OC(CCl)CCl)(OC(CCl)CCl)OC(CCl)CCl`, for which the result in assay [1], in assay [4], in [5], in assay [6], in assay [7] and in assay [9] was inactive. In [10], the outcome was inactive. The AC50 in [2] is 7.97 µM (active); in assay [3], 39 µM (active).
Turning to `Clc1nc(Cl)c(Cl)c(Cl)c1Cl`, the result in assay [1], in assay [2], in assay [5], in assay [6], in assay [7] and in assay [9] was inactive. Further, the AC50 was 37.5 µM (active) in [3], 30.2 µM (active) in [4] and 26.4 µM (active) in assay [10].

Source of the values: PubChem BioAssay (EPA / NIEHS).
